Screen size: about 5,500 compounds; about 2,000 (36%) were called active. About 18% were inconclusive and are not listed. The list shows a part of the results. A number with no mark means an inactive call. Rule as the data show it: active = normalized growth mostly below about 0.91 (no sharp cut-off); inconclusive = no clear call, values can overlap the other calls; inactive = mostly above about 0.92.
Assay: chemical genetic growth profiling, strain panel (AID 1159580);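 also: tested at 20 µM; growth read once vehicle control cultures reached saturation at 30 °C; 1 = growth at the plate median or of vehicle wells; lower values mean less growth of the strain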
Details: growth OD
[1] = S. cerevisiae deletion strains, locus YDL101C, strain DUN1, hits give low values
[2] = S. cerevisiae deletion strains, locus YHR030C, strain SLT2, hits give low values

In the case of `O=C1C(Cl)=C(Oc2cc(Cl)c(Cl)cc2Cl)C(=O)c2ccccc21`, the normalized growth (S. cerevisiae deletion strains, locus YAR019C, strain CDC15, hits give low values) is reported as 0.215 (active), the normalized growth (S. cerevisiae deletion strains, locus YBR136W, strain MEC1, hits give low values) is reported as 0.516 (active) and the normalized growth (S. cerevisiae deletion strains, locus YDL017W, strain CDC7, hits give low values) is reported as 0.912. The normalized growth (S. cerevisiae deletion strains, locus YDL028C, strain MPS1, hits give low values) was 0.936, the normalized growth [1] was 0.524 (active) and the normalized growth (S. cerevisiae deletion strains, locus YDL132W, strain cdc53, hits give low values) was 0.41 (active). The normalized growth (S. cerevisiae deletion strains, locus YDL214C, strain PRR2, hits give low values) was 0.114 (active), the normalized growth (S. cerevisiae deletion strains, locus YDR052C, strain DBF4, hits give low values) was 0.546 (active) and the normalized growth (S. cerevisiae deletion strains, locus YDR054C, strain cdc34, hits give low values) was 0.133 (active). For the same compound, the normalized growth (S. cerevisiae deletion strains, locus YDR477W, strain SNF1, hits give low values) was 0.125 (active), the normalized growth (S. cerevisiae deletion strains, locus YER123W, strain YCK3, hits give low values) was 0.122 (active) and the normalized growth (S. cerevisiae deletion strains, locus YER133W, strain GLC7, hits give low values) was 0.126 (active). The normalized growth (S. cerevisiae deletion strains, locus YFL009W, strain cdc4, hits give low values) was 0.922, the normalized growth (S. cerevisiae deletion strains, locus YFL029C, strain CAK1, hits give low values) was 0.236 (active) and the normalized growth (S. cerevisiae deletion strains, locus YFR003C, strain YPI1, hits give low values) was 0.941. For the same compound, the normalized growth (S. cerevisiae deletion strains, locus YFR019W, strain FAB1, hits give low values) was 0.104 (active), the normalized growth (S. cerevisiae deletion strains, locus YFR028C, strain CDC14, hits give low values) was 0.149 (active) and the normalized growth (S. cerevisiae deletion strains, locus YGR040W, strain KSS1, hits give low values) was 0.14 (active). For the same compound, the normalized growth (S. cerevisiae deletion strains, locus YGR052W, strain FMP48, hits give low values) was 0.126 (active), the normalized growth (S. cerevisiae deletion strains, locus YGR092W, strain DBF2, hits give low values) was 0.352 (active) and the normalized growth [2] was 0.122 (active). For the same compound, the normalized growth (S. cerevisiae deletion strains, locus YHR079C, strain IRE1, hits give low values) was 0.333 (active), the normalized growth (S. cerevisiae deletion strains, locus YHR082C, strain KSP1, hits give low values) was 0.148 (active) and the normalized growth (S. cerevisiae deletion strains, locus YHR205W, strain SCH9, hits give low values) was 0.125 (active). For the same compound, the normalized growth (S. cerevisiae deletion strains, locus YIL147C, strain SLN1, hits give low values) was 0.938, the normalized growth (S. cerevisiae deletion strains, locus YJL095W, strain BCK1, hits give low values) was 0.114 (active) and the normalized growth (S. cerevisiae deletion strains, locus YJL128C, strain PBS2, hits give low values) was 0.11 (active). The normalized growth (S. cerevisiae deletion strains, locus YJL157C, strain FAR1, hits give low values) was 0.303 (active), the normalized growth (S. cerevisiae deletion strains, locus YJR016C, strain ILV3, hits give low values) was 0.917 and the normalized growth (S. cerevisiae deletion strains, locus YJR066W, strain TOR1 (second series), hits give low values) was 0.119 (active). For the same compound, the normalized growth (S. cerevisiae deletion strains, locus YJR066W, strain TOR1, hits give low values) was 0.12 (active), the normalized growth (S. cerevisiae deletion strains, locus YKL048C, strain ELM1, hits give low values) was 0.658 (active) and the normalized growth (S. cerevisiae deletion strains, locus YKL067W, strain YNK1, hits give low values) was 0.32 (active). The normalized growth (S. cerevisiae deletion strains, locus YKL101W, strain HSL1, hits give low values) was 0.38 (active), the normalized growth (S. cerevisiae deletion strains, locus YKL193C, strain SDS22, hits give low values) was 0.174 (active) and the normalized growth (S. cerevisiae deletion strains, locus YKL203C, strain TOR2, hits give low values) was 0.13 (active). For the same compound, the normalized growth (S. cerevisiae deletion strains, locus YLR113W, strain HOG1, hits give low values) was 0.171 (active), the normalized growth (S. cerevisiae deletion strains, locus YLR133W, strain CKI1, hits give low values) was 0.294 (active) and the normalized growth (S. cerevisiae deletion strains, locus YLR403W, strain SFP1, hits give low values) was 0.197 (active). The normalized growth (S. cerevisiae deletion strains, locus YML070W, strain DAK1, hits give low values) was 0.105 (active), the normalized growth (S. cerevisiae deletion strains, locus YMR001C, strain CDC5, hits give low values) was 0.11 (active) and the normalized growth (S. cerevisiae deletion strains, locus YMR205C, strain PFK2 (second series), hits give low values) was 0.538 (active). The normalized growth (S. cerevisiae deletion strains, locus YMR277W, strain FCP1, hits give low values) was 0.117 (active), the normalized growth (S. cerevisiae deletion strains, locus YNL006W, strain LST8, hits give low values) was 0.95 and the normalized growth (S. cerevisiae deletion strains, locus YNL020C, strain ARK1, hits give low values) was 0.555 (active). The normalized growth (S. cerevisiae deletion strains, locus YNL183C, strain NPR1, hits give low values) was 0.128 (active), the normalized growth (S. cerevisiae deletion strains, locus YNL207W, strain RIO2, hits give low values) was 0.537 (active) and the normalized growth (S. cerevisiae deletion strains, locus YNL222W, strain SSU72, hits give low values) was 0.522 (active). The normalized growth (S. cerevisiae deletion strains, locus YNL307C, strain MCK1 (second series), hits give low values) was 0.246 (active), the normalized growth (S. cerevisiae deletion strains, locus YOL078W, strain AVO1, hits give low values) was 0.161 (active) and the normalized growth (S. cerevisiae deletion strains, locus YOL136C, strain PFK27, hits give low values) was 0.11 (active). The normalized growth (S. cerevisiae deletion strains, locus YOR061W, strain CKA2, hits give low values) was 0.519 (active), the normalized growth (S. cerevisiae deletion strains, locus YOR119C, strain RIO1, hits give low values) was 0.118 (active) and the normalized growth (S. cerevisiae deletion strains, locus YOR231W, strain MKK1, hits give low values) was 0.294 (active). For the same compound, the normalized growth (S. cerevisiae deletion strains, locus YOR329C, strain SCD5, hits give low values) was 0.94, the normalized growth (S. cerevisiae deletion strains, locus YPL031C, strain PHO85, hits give low values) was 0.225 (active) and the normalized growth (S. cerevisiae deletion strains, locus YPL153C, strain RAD53, hits give low values) was 0.318 (active). The normalized growth (S. cerevisiae deletion strains, locus YPL204W, strain HRR25, hits give low values) was 0.327 (active), the normalized growth (S. cerevisiae deletion strains, locus YPL209C, strain IPL1, hits give low values) was 0.581 (active) and the normalized growth (S. cerevisiae deletion strains, locus YPL256C, strain CLN2, hits give low values) was 0.183 (active). The normalized growth (S. cerevisiae deletion strains, locus YPR025C, strain CCL1, hits give low values) was 0.543 (active), the normalized growth (S. cerevisiae deletion strains, locus YPR111W, strain DBF20, hits give low values) was 0.897 and the normalized growth (S. cerevisiae deletion strains, strain TSCII, hits give low values) was 0.345 (active).

`O=C1CC(Nc2ccccc2)C=C1Nc1ccccc1` (configuration not stated) showed a normalized growth (S. cerevisiae deletion strains, locus YAL013W, strain DEP1, hits give low values) of 1.01, a normalized growth (S. cerevisiae deletion strains, locus YBR229C, strain ROT2, hits give low values) of 1.03 and a normalized growth (S. cerevisiae deletion strains, locus YCL061C, strain MRC1, hits give low values) of 1.01. It also gave a normalized growth [1] of 1.01, a normalized growth (S. cerevisiae deletion strains, locus YDL134C, strain PPH21, hits give low values) of 1.02 and a normalized growth (S. cerevisiae deletion strains, locus YDR150W, strain NUM1, hits give low values) of 1.02. The normalized growth (S. cerevisiae deletion strains, locus YEL061C, strain CIN8, hits give low values) was 1.01, the normalized growth (S. cerevisiae deletion strains, locus YGR078C, strain PAC10, hits give low values) was 1.01 and the normalized growth [2] was 1.01. It also gave a normalized growth (S. cerevisiae deletion strains, locus YHR087W, strain rtc3, hits give low values) of 1.02, a normalized growth (S. cerevisiae deletion strains, locus YJR043C, strain POL32, hits give low values) of 1.01 and a normalized growth (S. cerevisiae deletion strains, locus YJR075W, strain HOC1, hits give low values) of 1.03. For the same compound, the normalized growth (S. cerevisiae deletion strains, locus YKL190W, strain CNB1, hits give low values) was 1.02, the normalized growth (S. cerevisiae deletion strains, locus YLR039C, strain RIC1, hits give low values) was 0.977 and the normalized growth (S. cerevisiae deletion strains, locus YLR058C, strain SHM2 (second series), hits give low values) was 1.03. For the same compound, the normalized growth (S. cerevisiae deletion strains, locus YLR085C, strain ARP6, hits give low values) was 0.968, the normalized growth (S. cerevisiae deletion strains, locus YLR262C, strain YPT6, hits give low values) was 1.02 and the normalized growth (S. cerevisiae deletion strains, locus YML094W, strain GIM5, hits give low values) was 1.01. For the same compound, the normalized growth (S. cerevisiae deletion strains, locus YMR219W, strain ESC1, hits give low values) was 1.03, the normalized growth (S. cerevisiae deletion strains, locus YMR263W, strain SAP30, hits give low values) was 1 and the normalized growth (S. cerevisiae deletion strains, locus YMR307W, strain GAS1, hits give low values) was 1.02. The normalized growth (S. cerevisiae deletion strains, locus YNL153C, strain GIM3, hits give low values) was 1, the normalized growth (S. cerevisiae deletion strains, locus YNL298W, strain CLA4 (second series), hits give low values) was 0.979 and the normalized growth (S. cerevisiae deletion strains, locus YNL322C, strain KRE1, hits give low values) was 1.01. The normalized growth (S. cerevisiae deletion strains, locus YNR030W, strain Alg12, hits give low values) was 1.01, the normalized growth (S. cerevisiae deletion strains, locus YPL055C, strain LGE1, hits give low values) was 1.09 and the normalized growth (S. cerevisiae deletion strains, locus YPL241C, strain CIN2, hits give low values) was 0.998. The normalized growth (S. cerevisiae deletion strains, locus YPR135W, strain CTF4, hits give low values) was 0.966 and the normalized growth (S. cerevisiae strains, strain wild type, hits give low values) was 1.02.
